Experimental findings from PubChem BioAssay are described below.

Active and inactive are the calls of the source. Unless noted, how the calls were made is not given here.

For assay [1], the system named is Wnt5a (protein binding on small-molecule microarray). The assay is described as follows: small molecules binding Wnt5a protein – biophysical, small-molecule microarray, 635/667 nm fluorescence, primary screen (AID 1142).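 Further: fluorescence read at 667 nm with signal to noise per printed feature.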 The conditions noted are these: 635 nm fluorescence, higher = more signal.
Assay [2] in a line: ATP-based viability of Huh7 replicon cells – cell-based, CellTiter-Glo luminescence, basal, 48 h, cytotoxicity control for HCV replication inhibitor project, primary screen (AID 1143).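 Further: Huh7 hepatoma cells carrying a hepatitis C replication reporter with no stimulus; test concentration not given here.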 The settings on record: higher = more signal, called active from +8 up or from −8 down.
A short description of assay [3]: Pseudomonas biofilm growth suppression – PAO1 strain, BacTiter-Glo luminescence, LB-PBS, primary screen (AID 1144). The conditions noted are these: P. aeruginosa PAO1 biofilm, 12 h, higher = more signal.
Assay [4] is described as follows: basal CRE-LacZ reporter activity in PC12 – cell-based, unstimulated, primary screen (AID 1145). The settings on record: no forskolin, luminescence, 4.5 h, higher = more signal, called active from +8 up or from −8 down.
A short description of assay [5]: forskolin-driven CRE-LacZ activity in PC12 – cell-based, CRE-LacZ reporter, forskolin-stimulated, primary screen (AID 1146).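 Further: PC12 cells with 6xCRE LacZ reporter stimulated by forskolin 10 µM; beta-galactosidase reporter signal reflecting CREB driven transcription.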 The conditions noted are these: luminescence, 4.5 h, higher = more signal, called active from +8 up or from −8 down.
For assay [6], the target named is Streptavidin (Streptomyces avidinii) (UniProt P22629). The assay is described as follows: compounds binding control protein streptavidin – biophysical, small-molecule microarray, 635/667 nm fluorescence, artefact control for SMM compound annotation, primary screen (AID 1147).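 Further: signal reflects streptavidin binding to arrayed compounds as a control protein.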 The settings on record: higher = more signal.
Streptavidin (Streptomyces avidinii), sequence (P22629 whole entry, looked up): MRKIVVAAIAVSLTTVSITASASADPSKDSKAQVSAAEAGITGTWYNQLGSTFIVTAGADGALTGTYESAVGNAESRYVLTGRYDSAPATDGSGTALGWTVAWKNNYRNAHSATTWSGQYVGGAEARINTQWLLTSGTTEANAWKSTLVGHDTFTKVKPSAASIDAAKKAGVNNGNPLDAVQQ
Assay [7] is described as follows: probe aInhba binding on compound microarray – biochemical, small-molecule microarray, 635/667 nm fluorescence, primary screen (AID 1148).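 Further: score merges 667nm spot fluorescence with signal-to-noise for antibody binding to printed compounds.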 The conditions noted are these: higher = more signal.
Assay [8] deals with Torsin-1A (Homo sapiens) (UniProt O14656). The assay is described as follows: TOR1A wild-type binding on microarray – cell lysate, small-molecule microarray, lysate, 635/667 nm, primary screen (AID 1149). The settings on record: COS7 hTOR1A-WT lysate, 635 nm fluorescence, higher = more signal.
Torsin-1A (Homo sapiens), sequence (O14656 whole entry, looked up): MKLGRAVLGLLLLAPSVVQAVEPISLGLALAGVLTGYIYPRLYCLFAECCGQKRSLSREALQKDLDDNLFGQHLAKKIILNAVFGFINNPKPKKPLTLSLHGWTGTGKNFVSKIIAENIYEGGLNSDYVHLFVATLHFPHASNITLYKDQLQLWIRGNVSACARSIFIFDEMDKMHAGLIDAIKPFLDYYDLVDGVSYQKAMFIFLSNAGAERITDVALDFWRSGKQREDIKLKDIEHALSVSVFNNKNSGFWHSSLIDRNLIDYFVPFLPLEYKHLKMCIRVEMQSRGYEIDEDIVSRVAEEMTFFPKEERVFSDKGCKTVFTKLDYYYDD
Assay [9] shares this target. As to the kind of experiment: torsin A mutant lysate binding on microarrays – cell lysate, small-molecule microarray, COS7 lysate, 635/667 nm fluorescence, primary screen (AID 1150).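 Further: score pools 667 nm emission and signal to noise measuring lysate protein binding.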 The conditions noted are these: COS7 hTOR1A mutant lysate, 635 nm fluorescence, higher = more signal.
The subject of assay [10] is Sonic hedgehog protein (Shh). As to the kind of experiment: Sonic hedgehog microarray binding compounds – biochemical, small-molecule microarray, 635/667 nm fluorescence, primary screen (AID 1151).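 Further: Shh protein binding to compounds spotted on small-molecule microarray slides; score combines spot fluorescence intensity with signal-to-noise across triplicate slides.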 The settings on record: 635 nm fluorescence, higher = more signal.
A short description of assay [11]: optical density shifts of acrAB sulA E. coli – strain DRC41, OD650, 48 h, E. coli filamentation inducer project, primary screen (AID 1152).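 Further: E. coli MC1000 strain DRC41 lacking acrAB efflux pump and sulA.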 The settings on record: higher = more signal, called active from +8 up or from −8 down.
A short description of assay [12]: probe aLefty1 binding on compound microarray – biochemical, small-molecule microarray, 635/667 nm fluorescence, primary screen (AID 1153).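 Further: score merges spot fluorescence with signal-to-noise ratio from the scanned slide images.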 The settings on record: higher = more signal.
Assay [13] can be described thus: plasmodial surface anion channel blockers, osmotic lysis – cell-based, P. falciparum Indochina, OD700, 1 h, primary screen (AID 1154). The settings on record: P. falciparum Indochina infected RBC osmotic lysis, higher = more signal, called active from +8 up or from −8 down.
The nature of assay [14]: plasmodial surface anion channel blockers, osmotic lysis – cell-based, P. falciparum Indochina, OD700, 2 h, primary screen (AID 1155).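 Further: lysis reports solute entry through the parasite surface anion channel PSAC.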 The conditions noted are these: P. falciparum Indochina infected erythrocytes, higher = more signal, called active from +8 up or from −8 down.
Assay [15] is described as follows: changes in parasitized red cell lysis, either direction – P. falciparum Indochina, OD700, 3 h, PSAC antagonist project, primary screen (AID 1156). The settings on record: P. falciparum-infected erythrocytes, osmotic lysis, higher = more signal, called active from +8 up or from −8 down.
A short description of assay [16]: plasmodial surface anion channel blockers, osmotic lysis – cell-based, P. falciparum Indochina, OD700, 18 h, primary screen (AID 1157). The conditions noted are these: P. falciparum Indochina infected erythrocytes, osmotic lysis OD700, 18 h; higher = more signal, called active from +8 up or from −8 down.
The nature of assay [17]: S6 kinase pathway phospho-S6 level changes – cell-based, A549, cytoblot, luminescence, serum-stimulated, primary screen (AID 1158).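 Further: serum-stimulated A549 lung adenocarcinoma cells; signal is phosphorylated S6 detected by cytoblot immunostaining with HRP secondary.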 The conditions noted are these: 5 h, higher = more signal.
Assay [18] concerns the target NADPH oxidase 2 (Homo sapiens) (UniProt P04839). The assay is described as follows: compounds shifting NOX2 Amplex Red fluorescence – cell-based, HEK293-NOX2, PMA-stimulated, NOX inhibitor project, primary screen (AID 1159). Further: test concentration not given here. The conditions noted are these: 45 min, higher = more signal, called active from +8 up or from −8 down.
The target of assay [19] is NADPH oxidase 4 (Homo sapiens) (UniProt Q9NPH5). The assay is described as follows: compounds shifting NOX4 Amplex Red fluorescence – cell-based, HEK293-NOX4, tetracycline-induced, NOX inhibitor project, primary screen (AID 1160). The conditions noted are these: HEK293-NOX4, Amplex Red H2O2 fluorescence, 45 min; higher = more signal, called active from +8 up or from −8 down.
NADPH oxidase 4 (Homo sapiens), sequence (Q9NPH5 whole entry, looked up): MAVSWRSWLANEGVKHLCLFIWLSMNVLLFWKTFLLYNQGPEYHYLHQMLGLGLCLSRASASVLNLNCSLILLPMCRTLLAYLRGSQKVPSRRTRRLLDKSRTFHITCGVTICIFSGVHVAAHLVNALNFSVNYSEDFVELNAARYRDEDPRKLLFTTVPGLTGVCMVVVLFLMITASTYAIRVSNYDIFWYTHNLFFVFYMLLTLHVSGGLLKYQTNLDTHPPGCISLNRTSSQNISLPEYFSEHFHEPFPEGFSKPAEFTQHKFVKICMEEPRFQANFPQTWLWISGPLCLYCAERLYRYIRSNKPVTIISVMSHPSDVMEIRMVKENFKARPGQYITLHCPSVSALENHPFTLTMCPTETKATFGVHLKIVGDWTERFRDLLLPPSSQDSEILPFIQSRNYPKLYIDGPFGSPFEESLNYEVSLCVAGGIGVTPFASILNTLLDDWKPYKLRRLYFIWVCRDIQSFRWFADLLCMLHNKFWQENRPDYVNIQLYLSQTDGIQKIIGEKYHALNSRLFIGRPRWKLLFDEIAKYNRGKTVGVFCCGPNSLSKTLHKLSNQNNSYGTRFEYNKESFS

Assay [20] concerns the target NADPH oxidase 5 (Homo sapiens) (UniProt Q96PH1). As to the kind of experiment: compounds shifting NOX5 Amplex Red fluorescence – cell-based, HEK293-NOX5, NOX inhibitor project, primary screen (AID 1161). The conditions noted are these: HEK293-NOX5, ionomycin, 45 min, higher = more signal.

NADPH oxidase 2 (Homo sapiens), sequence (P04839 whole entry, looked up): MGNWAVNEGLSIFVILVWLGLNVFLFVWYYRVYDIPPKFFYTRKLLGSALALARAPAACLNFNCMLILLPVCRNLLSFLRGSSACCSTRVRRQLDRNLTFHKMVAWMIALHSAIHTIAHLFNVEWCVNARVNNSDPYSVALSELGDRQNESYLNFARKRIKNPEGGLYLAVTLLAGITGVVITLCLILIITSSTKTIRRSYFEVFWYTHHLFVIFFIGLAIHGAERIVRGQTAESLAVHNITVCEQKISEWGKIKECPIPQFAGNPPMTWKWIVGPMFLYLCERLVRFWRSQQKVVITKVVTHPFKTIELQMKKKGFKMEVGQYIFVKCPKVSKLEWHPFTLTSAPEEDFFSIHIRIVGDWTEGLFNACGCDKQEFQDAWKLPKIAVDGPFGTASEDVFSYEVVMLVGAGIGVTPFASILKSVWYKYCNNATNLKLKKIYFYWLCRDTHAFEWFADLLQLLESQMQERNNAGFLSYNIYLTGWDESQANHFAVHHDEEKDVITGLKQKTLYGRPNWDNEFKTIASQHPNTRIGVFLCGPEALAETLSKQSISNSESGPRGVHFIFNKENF
NADPH oxidase 5 (Homo sapiens), sequence (Q96PH1 whole entry, looked up): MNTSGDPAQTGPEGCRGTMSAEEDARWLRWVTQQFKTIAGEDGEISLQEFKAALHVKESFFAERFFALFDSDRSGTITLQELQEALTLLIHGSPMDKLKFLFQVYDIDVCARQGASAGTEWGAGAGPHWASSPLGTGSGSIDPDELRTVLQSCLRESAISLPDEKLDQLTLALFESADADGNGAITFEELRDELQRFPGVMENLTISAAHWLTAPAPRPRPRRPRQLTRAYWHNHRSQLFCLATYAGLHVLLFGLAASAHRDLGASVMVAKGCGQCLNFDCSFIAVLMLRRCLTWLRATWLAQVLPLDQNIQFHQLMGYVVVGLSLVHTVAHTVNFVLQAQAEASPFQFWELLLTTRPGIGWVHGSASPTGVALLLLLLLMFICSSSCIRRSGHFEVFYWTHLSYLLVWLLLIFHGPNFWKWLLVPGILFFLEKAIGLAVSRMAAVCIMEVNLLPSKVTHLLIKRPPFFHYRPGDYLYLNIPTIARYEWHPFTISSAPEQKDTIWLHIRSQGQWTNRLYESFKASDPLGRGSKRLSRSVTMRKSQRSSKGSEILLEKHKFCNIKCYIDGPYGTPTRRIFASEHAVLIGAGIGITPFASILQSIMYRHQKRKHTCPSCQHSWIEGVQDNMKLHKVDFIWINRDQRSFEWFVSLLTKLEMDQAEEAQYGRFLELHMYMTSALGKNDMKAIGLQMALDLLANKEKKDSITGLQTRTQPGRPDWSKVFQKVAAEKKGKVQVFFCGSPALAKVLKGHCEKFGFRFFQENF

As for `C[C@@H]1C=CCC(=O)OC[C@H](C)C(=O)OC[C@H]2O[C@H]1C=C[C@H]2O`, the composite z-score in [1] was 0.263; in assay [6], -0.392; in [7], -0.105; with Torsin-1A (Homo sapiens) [8], -0.0292; with Torsin-1A (Homo sapiens) [9], 0.188; in assay [10], 1.09. For the same compound, the composite z-score in assay [12] was -0.15. The z-score in assay [2] was 0.196 (inactive); in assay [3] it was -0.0585 (inactive); in assay [4] it was -0.2 (inactive); in [5] it was 0.165 (inactive); in assay [11], 0.0366 (inactive); in [13], 1.17 (inactive). The z-score is 0.714 (inactive) in assay [14]; 0.0284 (inactive) in [15]; 0.254 (inactive) in assay [16]; 1.68 in assay [17]; -0.648 (inactive) in assay [18]; -2.12 (inactive) in [19]. Besides, the z-score in assay [20] was -0.384.

For `COC(=O)[C@@]1(Cc2ccc(OC)cc2)[C@H]2c3cc(C(=O)N4CCCC4)n(Cc4cc(F)c(F)c(F)c4)c3C[C@H]2CN1C(=O)c1ccccc1`, the composite z-score in assay [1] was 2.29; in [6], 2.6; in [7], 1.87; with Torsin-1A (Homo sapiens) [8], 0.188; in the assay with Torsin-1A (Homo sapiens) [9], 0.538; in [10], -0.241. In [12], this compound returned a composite z-score of 2.39. Also, the z-score in [2] is -3.23 (inactive); in [3] it was 0.112 (inactive); in [4] it was 0.0041 (inactive); in [5], 0.589 (inactive); in [11], -2.13 (inactive); in assay [13] it was 1.1 (inactive). For the same compound, the z-score is 1.07 (inactive) in assay [14]; 0.718 (inactive) in [15]; 0.911 (inactive) in [16]; -0.215 in assay [17]; 1.01 (inactive) in [18]; -0.256 (inactive) in [19]. The z-score in assay [20] amounted to 0.603.

Turning to `CC(C)CON=C1C[C@@H](O)[C@@H](O)[C@@H]2[C@@H]3C(=O)N([C@@H](C)c4ccccc4)C(=O)[C@@H]3CC[C@H]12`, the composite z-score worked out at 0.257 in [1]; 0.528 in assay [6]; 0.168 in assay [7]; 0.466 with Torsin-1A (Homo sapiens) [8]; 0.477 in the assay with Torsin-1A (Homo sapiens) [9]; 1.58 in assay [10]. The compound also had a composite z-score in assay [12] of -0.192. Moreover, the z-score is -0.544 (inactive) in assay [2]; 1.98 (inactive) in assay [3]; -0.383 (inactive) in [4]; -0.0095 (inactive) in assay [5]; 0.525 (inactive) in assay [11]; 3.27 (inactive) in [13]. For the same compound, the z-score in assay [14] is 0.149 (inactive); in assay [15], 1.43 (inactive); in assay [16] it was 0.106 (inactive); in assay [17], -0.414; in [18] it was -3.44 (inactive); in assay [19], 1.18 (inactive). In addition, the z-score in assay [20] is 0.197.

Consider `CC(C)CON=C1[C@H]2CCn3c(=O)n(-c4ccccc4)c(=O)n3[C@H]2[C@H](O)[C@@H]2O[C@H]12`, for which the composite z-score in assay [1] is 0.134; in [6], -0.142; in assay [7] it was -0.102; with Torsin-1A (Homo sapiens) [8] it was 0.235; with Torsin-1A (Homo sapiens) [9], 0.189; in assay [10] it was 0.445. Moreover, in assay [12], the composite z-score is -0.105. The z-score was 0.893 (inactive) in assay [2]; 0.291 (inactive) in [3]; 0.797 (inactive) in assay [4]; 0.148 (inactive) in [5]; 0.424 (inactive) in [11]; 0.175 (inactive) in assay [13]. Moreover, the z-score in assay [14] was -0.2 (inactive); in [15] it was 0.0794 (inactive); in assay [16], 0.0344 (inactive); in assay [17], 0.0305; in [18] it was -5.13 (inactive); in [19], 0.018 (inactive). Besides, the z-score in [20] is 0.407.
